# An excerpt weighted towards active compounds, which were near 11% of everything screened.
# ALDH1A1 inh – qHTS Assay for Inhibitors of Aldehyde Dehydrogenase 1 (ALDH1A1) | Aldehyde dehydrogenase 1A1 (Homo sapiens), P00352 | Purified ALDH1A1, NADH fluorescence, propionaldehyde substrate | Potency, µM (series often up to 75.3 µM), without a hit: top-dose activity, negative = inhibition, usual class: inhibitors | 220,000 tested, 7.3% active; active = well fitted inhibition curve with a large enough effect, not every such curve was filed as active; inconclusive = small, poorly fitted or top-dose-only effect, or another doubt; inactive = no such curve, though single readings can be large or run the other way;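 also: potency is read from the fitted curve at half-maximal effect; plate controls were no enzyme wells and a reference inhibitor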
# HTT aggregate – qHTS Multiplex Assay to Identify Dual Action Probes in a Cell Model of Huntington: Aggregate Formation (GFP) | Potency, µM (series often up to 46.1 µM), inactives show top-dose activity change, negative = inhibition, hits mostly inhibitors | PC12 HttQ103-GFP aggregates, Acumen cytometry, 40 h | 220,000 tested, 1.1% active; also: potency is read from the fitted curve at half-maximal effect; % is scaled to controls: 0 for no effect and ±100 for the full control effect; nearly all actives have a fitted effect of over 60% in size
#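 PC12 cells stably carrying ecdysone-inducible HTT exon 1 Q103–GFP were induced with tebufenozide (100 nM final) and treated with library compounds in titration. GFP aggregates in lysates were counted by laser scanning cytometry.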
# HTT ATP protect – qHTS Multiplex Assay to Identify Dual Action Probes in a Cell Model of Huntington: Cytoprotection (ATP); PC12 HTT-Q103 induced, cytoprotection, ATP luminescence, 40 h; Potency, µM (titrated, usually from 56.4 µM), without a hit: cytoprotection (ATP increase), usual class: activators; 230,000 tested, 0.14% active; also: potency is read from the fitted curve at half-maximal effect; % of control where 0% means no effect; nearly all actives have a fitted effect of over 45% in size
#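 Stable PC12 Q103-GFP cells in serum-supplemented, phenol red-free DMEM; induction by tebufenozide at 100 nM final; compound dose series; cell viability quantified luminescently from ATP.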
# PNC assembly inh – High Content Assay for Compounds that inhibit the Assembly of the Perinucleolar Compartment; PC3M PTB-GFP, PNC prevalence imaging, 16 h; hits give low values; activity change (PNC), negative = inhibition, % at 10 µM; 140,000 tested, 3.1% active; AID 2417, 2010;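 active = readout at or below -70, meaning at least 70% loss of cells showing the perinucleolar compartment, a nuclear body marking cancer cells; inconclusive = readout between -30 and a set limit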;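 also: plate controls were DMSO wells for no effect and camptothecin positive control wells for full effect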
#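 Read-out is percentage of cells bearing a perinucleolar compartment, from automated 20x imaging of fixed, Hoechst-stained PC3M PTB-GFP cells. Cells were seeded 4 h, then exposed 16 h to compound (23 nl of library stock) in duplicate plates.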
# CBFb-RUNX1 inh – qHTS Assay for Compounds Blocking the Interaction Between CBF-beta and RUNX1 for the Treatment of Acute Myeloid Leukemia; AlphaScreen CBFb-His/RUNX1-biotin binding, biochemical; AID 1477, 2009; 230,000 tested, under 10 active; Potency, µM (highest dose often 59.8 µM), for inactives: at the highest dose activity, negative = inhibition, usual class: inhibitors; Runt-related transcription factor 1 (Homo sapiens) + Core-binding factor subunit beta …; also: % of control where 0% means no effect
#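 Room-temperature protein-protein interaction test with 30 nM each of His-tagged CBF-beta and biotinylated RUNX1, 15 min with compound, then 90 min with nickel plus streptavidin beads. Signal read in AlphaScreen mode.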
# HPGD block – qHTS Assay for Inhibitors of HPGD (15-Hydroxyprostaglandin Dehydrogenase). Potency, µM, for inactives: at the highest dose activity change, negative = inhibition, hits mostly inhibitors. purified HPGD, NADH fluorescence kinetic, PGE2 substrate. 150,000 tested, 4.3% active; active = well fitted inhibition curve with a large enough effect, not every such curve was filed as active; inconclusive = small, poorly fitted or top-dose-only effect, or another doubt; inactive = no such curve, though single readings can be large or run the other way; also: potency is read from the fitted curve at half-maximal effect; % is scaled to controls: 0 for no effect and ±100 for the full control effect
# Target sequence (P15428 whole entry, looked up): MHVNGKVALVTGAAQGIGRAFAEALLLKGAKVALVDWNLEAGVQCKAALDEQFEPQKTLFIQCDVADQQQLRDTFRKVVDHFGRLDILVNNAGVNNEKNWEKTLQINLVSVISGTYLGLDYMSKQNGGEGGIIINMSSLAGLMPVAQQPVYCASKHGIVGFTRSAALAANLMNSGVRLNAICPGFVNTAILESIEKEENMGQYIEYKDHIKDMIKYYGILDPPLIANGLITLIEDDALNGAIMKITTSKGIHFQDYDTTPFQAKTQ
#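 NADH formation kinetics: reaction with 30 uM PGE2 and 1 mM NAD+ (final), 20 nM enzyme, Tris-HCl pH 8 with Tween 20, after 15 min compound preincubation at room temperature. Fluorescence change, last versus first of five reads.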
# The depositor's hits bear a star; ? = inconclusive; · = no result given; [ ] = another dose, or the depositor's remark. Unless noted, calls follow the shape of the dose curve; as a rule, active = well fitted curve in the direction sought with a large enough effect; inconclusive = small, poorly fitted or top-dose-only effect, or another doubt; inactive = no such curve, though single readings can be large; an effect the other way counts as inactive or inconclusive.
SMILES,ALDH1A1 inh,HTT aggregate,HTT ATP protect,PNC assembly inh,CBFb-RUNX1 inh,HPGD block
CC(C)(C)C(=O)COc1ccccc1[N+](=O)[O-],20µM*,?,25%,·,-3%,·
O=C(COc1ccccc1Cl)NC(=S)N1CCc2ccccc21,-6%,-3%,11%,?,-12%,20µM*
Nc1ccccc1Nc1ccccc1,?,-26%,29%,11,-15%,-23%
Cc1ccc(-c2csc3ncnc(N4CCN(C(=O)c5ccccc5)CC4)c23)cc1,13µM*,?,-45%[10 µM],?,-11%,-15%
O=C(CCSc1ccccc1)NC1CCCC1,-4%,-29%,0%[10 µM],17,-1%,14µM*
O=C(NC(N1CCOCC1)C(Cl)(Cl)Cl)c1ccccc1Cl (configuration not stated),4%,2%,5%[10 µM],·,5%,·
OCCNc1nc(-c2cccnc2)nc2ccccc12,25µM*,-9%,-2%,?,2%,?
COc1ccc(CN2CN=C(Nc3nc4ccccc4s3)NC2)cc1,3%,6%,-20%,-23,2%,1%
Fc1ccc(N/N=C2/CCSc3sccc32)c(F)c1,19µM*,-2%[9.22 µM],11%[10 µM],·,-2%,·
O=C(c1ccco1)N1CCN(c2nc(C3CC3)nc3sc4c(c23)CCCC4)CC1,22µM*,?,3%[10 µM],24,-12%,?
Clc1c(-c2nnc3n2CCCCC3)sc2ccccc12,-6%,?,-31%[10 µM],-26,-3%,2µM*
NC1=NC(=O)/C(=C/c2cn(Cc3ccccc3)c3ccccc23)S1,1%,?,-10%[10 µM],-9,-3%,28µM*
Cc1ccc(-c2nnc3sc(C4COc5ccccc5O4)nn23)cc1 (configuration not stated),?,-7%,-14%[0.074 µM],-26,4%,-28%
Cc1noc(C)c1CSCC(=O)N1CCN(c2ccc(F)cc2)CC1,-5%,7.9µM*,8%[10 µM],10,1%,-10%
CO[C@H]1COC(=O)[C@H](C)NC(=O)[C@@H](C)COC(=O)C/C=C\[C@@H]1C,9%[13.5 µM],·,-5%[10 µM],·,8%[13.1 µM],·
Cc1cccc(-c2nsc(SCC(=O)N3CCCC3)n2)c1,-8%,-13%,-33%,0,3%,?
O=C(CCCOc1ccccc1)NC(=S)Nc1ccccc1,10µM*,·,·,·,0%,·
CCCCOc1cccc(C(=O)NC(=S)Nc2ccc(Cl)c(C(=O)O)c2)c1,?,10%,16%,·,10%,·
CSC1=C(C#N)C(c2ccccc2)C(C(C)=O)=C(C)N1 (configuration not stated),-2%,·,·,·,3%,·
O=C(NCc1n[nH]c(=S)n1-c1ccccc1)c1ccc(S(=O)(=O)N2CCCCC2)cc1,11µM*,-6%,-38%,·,2%,·
COc1cc(/C=N/n2c(-c3ccccc3)n[nH]c2=S)cc(OC)c1O,·,-7%[9.22 µM],-4%[10 µM],·,-1%,·
CCN(CC)C(=O)C1CCCN(c2ccccc2[N+](=O)[O-])C1 (configuration not stated),13µM*,0%[9.22 µM],11%[10 µM],·,10%,·
CNC(=O)c1cc2cccc(OC)c2oc1=O,-14%,9%,-12%[0.074 µM],?,3%,-11%
C[C@@H]1NCC[C@H](CC(=O)O)[C@H]1CC(=O)O,6%[13.5 µM],·,2%[10 µM],·,·,-9%
NCC1CCC(C(=O)O)CC1 (configuration not stated),12%,5%[20.6 µM],-51%,·,-8%,-3%
SMILES,ALDH1A1 inh,HTT aggregate,HTT ATP protect,PNC assembly inh,CBFb-RUNX1 inh,HPGD block
Oc1ccc(N2CCN(C(=S)NCCc3ccccc3)CC2)cc1,11µM*,-30%,-72%,1,-14%,-13%
CCCCCOC(=O)C1=C(C)Nc2nnnn2C1c1ccccc1Cl (configuration not stated),2µM*,-21%,-8%,-13,1%,-6%
Cc1noc(NC(=O)Nc2ccccc2F)c1C#N,-2%[13.5 µM],·,2%[10 µM],·,·,-1%
CN1CCN(S(=O)(=O)c2ccc(NC(=O)COc3ccccc3)cc2)CC1,3%,-10%,-23%,·,-5%,·
Cc1cc(O)c(C)c2c1CC[C@H]1[C@H](C)C(=O)O[C@H]21,2%,·,-14%,·,-4%,-2%
Cn1c(=O)[nH]c(=O)c2c1nc(N1CCCCC1)n2CCCSc1nnnn1-c1ccccc1,7.9µM*,18%,-14%[10 µM],?,8%,-13%
CCCn1c(N)c(NCCN2CCOCC2)c(=O)n(CC(=O)NCc2ccccc2)c1=O,-3%,-3%,-12%[10 µM],·,13%,·
C[C@@H]1Oc2ccc(C(=O)C[C@@H](C(=O)O)c3ccc4c(c3)OCO4)cc2O1,0%[13.5 µM],·,-10%[10 µM],·,·,-1%
CC(C)(C)NC(=O)CN(C(=O)CN1C(=O)C(=O)c2ccccc21)C(C)(C)C,0.13µM*,20%,4%,·,8%,·
COc1ccc(C2c3sc(=O)[nH]c3SC3C(=O)N(c4ccccc4)C(=O)C32)cc1 (configuration not stated),22µM*,-2%,-4%,?,-18%,-6%
CCCOC(=O)c1c(-c2ccc(C)cc2C)csc1NC(=O)C1C2CCC(O2)C1C(=O)O (configuration not stated),?,8%,·,-12,1%,22µM*
O=C1NCN(c2ccccc2)C12CCN(CCCC(c1ccc(F)cc1)c1ccc(F)cc1)CC2,-3%,14µM*,?,·,-10%,-14%
O=c1nc2cccc3c2=c(/c1=C(\O)c1ccccc1)c1ccccc1c3=O,0.63µM*,-8%[9.22 µM],-6%[10 µM],·,10%,·
Cc1ccc(NC(=S)NCc2cccs2)cc1,-7%,17%,4%,12,2%,28µM*
Cc1ccc2c(c1)C1C=CCC1C(C(=O)O)N2 (configuration not stated),?,15%,-9%[10 µM],36,·,20µM*
CCCCCn1c(CN2CCN(CCO)CC2)nc2c1c(=O)n(C)c(=O)n2C,?,10%,10%,6,11%,0%
